High-throughput results deposited in PubChem BioAssay by several laboratories.
HSP90 refold inh = HSP90 refolding inhibition in rabbit reticulocyte lysate | 290,000 tested, 0.91% active | inhibition, % at 5.6 µM | luciferase refolding luminescence, 3 h;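 active means inhibition above the screen-wide mean plus 3 SD, computed separately per campaign, cut at about 16% in these data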;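 further: 0% = DMSO wells and 100% = 60 µM geldanamycin wells; inhibitors lower the luminescence because luciferase stays unfolded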
TWEAK-Fn14 inh = inhibitors of TWEAK-Fn14 interaction signaling | 360,000 tested, 2% active | inhibition, % at 10 µM | TWEAK-stimulated Fn14 reporter cells, luciferase luminescence, 8 h; in the data active means inhibition above about 50%
TROY signal inh = TROY signaling inhibition; AID 1347056; 360,000 tested, 0.98% active; Q293 LMP1-TROYcd NF-kB luciferase reporter, 4 h; inhibition, % at 10 µM;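 active means compounds whose plate-normalised and pattern-corrected inhibition of the luciferase reporter signal at the single screening dose is 50% or more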
LGR2 antag = Drosophila LGR2 receptor signaling inhibition | 380,000 tested, 0.35% active | HEK293 LGR2, CRE-luciferase, bursicon-stimulated, 4 h | inhibition, % at 9.99 µM;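 active means drop in luminescence signal, shown as inhibition above about 50% in the replicate tests, limit read from the data, passing the limit was not always enough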;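 further: agonist challenge used bursicon conditioned medium at about half maximal strength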
HSP90 inh confirm = confirmation of HSP90 inhibitors. rabbit reticulocyte lysate, luciferase refolding luminescence, 3 h. inhibition, % at 5.9 µM. 2,300 tested, 64% active. shares compounds with HSP90 refold inh. AID 1846; in the data active means inhibition above about 18%;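 further: 0% = vehicle wells and 100% = reference inhibitor wells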
FLuc counter = counter-screen for HSP90 inhibitors: inhibitors of firefly luciferase; shares compounds with HSP90 refold inh; purified native firefly luciferase, luminescence; inhibition, % at 5.9 µM; 2,300 tested, 48% active;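 active means inhibition above the mean inhibition of all tested sample wells plus 3 SD, cut at about 10% in these data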;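 further: 0% = DMSO with luciferase and 100% = wells lacking luciferase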
Target sequence (P08659 whole entry, looked up): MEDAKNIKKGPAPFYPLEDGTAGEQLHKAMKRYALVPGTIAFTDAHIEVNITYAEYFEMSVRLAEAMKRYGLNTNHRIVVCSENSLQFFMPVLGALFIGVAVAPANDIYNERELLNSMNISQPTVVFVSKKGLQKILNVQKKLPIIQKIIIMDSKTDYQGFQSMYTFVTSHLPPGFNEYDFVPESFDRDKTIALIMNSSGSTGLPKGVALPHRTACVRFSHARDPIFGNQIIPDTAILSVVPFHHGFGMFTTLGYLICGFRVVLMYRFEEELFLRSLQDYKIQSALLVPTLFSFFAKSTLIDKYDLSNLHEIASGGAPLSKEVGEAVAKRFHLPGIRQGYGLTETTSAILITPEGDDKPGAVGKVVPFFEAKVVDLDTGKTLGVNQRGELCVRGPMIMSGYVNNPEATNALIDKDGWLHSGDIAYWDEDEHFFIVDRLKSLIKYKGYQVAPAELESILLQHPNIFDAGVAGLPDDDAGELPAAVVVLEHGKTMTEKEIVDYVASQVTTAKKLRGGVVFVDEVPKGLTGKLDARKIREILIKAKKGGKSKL
The depositor's hits bear a star; nt = no result shown. Hits are enriched below; roughly 2.2% of the tested compounds scored in any of these assays.

SMILES | HSP90 refold inh | TWEAK-Fn14 inh | TROY signal inh | LGR2 antag | HSP90 inh confirm | FLuc counter
O=C(C[C@@H]1C=C[C@H](NC(=O)Nc2ccc3c(c2)OCO3)[C@@H](CO)O1)NCc1ccc(Cl)cc1 | nt | nt | nt | 11 | nt | nt
O=C(CN1C(=O)c2ccccc2S1(=O)=O)c1ccc2c(c1)OCCO2 | 57* | 104* | 83* | 103* | 68* | -8
CNC(=O)C[C@@H]1CC[C@H]2[C@H](COc3ccc(NC(=O)c4cc(C)on4)cc3C(=O)N2C)O1 | nt | nt | nt | 0 | nt | nt
COc1ccc(S(=O)(=O)N[C@H]2CC[C@@H](CC(=O)N3CCc4ccccc4C3)O[C@@H]2CO)cc1 | nt | nt | nt | 7 | nt | nt
CN(C)c1ccc(/C=C/c2nc3ccccc3s2)cc1 | 76* | 105* | 65* | nt | 92* | 90*
CN=c1scc(-c2ccccc2Br)n1/N=C/c1ccc[nH]1 | 62* | nt | nt | nt | 72* | 70*
C/C=C/c1cnc2c(c1)C(=O)N([C@@H](C)CO)C[C@H](C)[C@@H](CN(C)C(=O)Nc1ccc(OC)cc1)O2 | nt | nt | nt | -15 | nt | nt
C[C@@H]1CN([C@H](C)CO)C(=O)c2cc(NC(=O)Nc3ccc4c(c3)OCO4)ccc2O[C@H]1CN(C)S(C)(=O)=O | nt | nt | nt | 2 | nt | nt
COc1ccc(/C=C2/CCc3ccccc3C2=O)cc1OC | -5 | 17 | -22 | -58 | nt | nt
Cc1ccc(C(=O)Nc2cccc(C(=O)O)c2)cc1 | 82* | nt | nt | nt | 88* | 83*
COc1ccc(C(=O)Nc2ccc(C)cn2)c(OC)c1 | 88* | 102* | 76* | nt | 88* | 82*
CCOC(=O)/C(C#N)=C/c1c(Oc2cccc(C)c2)nc2ccccn2c1=O | 29* | -9 | -22 | 0 | -5 | -7
Nc1nc2ccccc2n1C(=O)c1ccccc1 | 27* | 78* | 35 | 33 | 59* | 42*
COc1cccc(C#Cc2cnc3c(c2)C(=O)N([C@H](C)CO)C[C@H](C)[C@@H](CN(C)C)O3)c1 | nt | nt | nt | 9 | nt | nt
COc1ccc(-c2nc3ccccn3c2Cl)cc1 | 24* | 52* | 3 | 17 | 47* | 30*
CCC(C)c1ccc(NC(=O)c2ccco2)cc1 (stereo unspecified) | 41* | 66* | 23 | 52* | 69* | 63*
COc1ccc(-c2nc3c(n2O)CCc2c-3no[n+]2[O-])cc1 | 37* | -3 | -14 | -34 | 2 | -8
O=C(Cc1ccc(Br)cc1)NC1CCCc2ccccc21 (stereo unspecified) | 0 | -20 | -4 | 10 | nt | nt
COc1ccc2c(=O)c(Oc3ccc(C(=O)O)cc3)c(C(F)(F)F)oc2c1 | 72* | 7 | -40 | 19 | 7 | -7
O=C(O)c1ccccc1SCc1cn2cc(Cl)ccc2n1 | -2 | 15 | -8 | 10 | nt | nt
COCCNS(=O)(=O)c1cc(OC)c(Cl)cc1Cl | 17* | nt | nt | nt | 3 | -3
COc1ccc(CNC(=O)COC(=O)c2ccco2)cc1 | 51* | 10 | 19 | 6 | -7 | -9
CCc1nnc(NC(=O)CSc2nc(C)c3c(c2C#N)CCCC3)s1 | 21* | 58* | 65* | 23 | 7 | 0
C[C@H]1CN([C@@H](C)CO)C(=O)c2cc(NS(C)(=O)=O)ccc2O[C@H]1CN(C)CC1CC1 | nt | nt | nt | 3 | nt | nt
CCn1c(=O)c2cc(C(=O)N(C)c3ccc(OC)cc3OC)sc2c2ccccc21 | 23* | -4 | 22 | 9 | 8 | -2
SMILES | HSP90 refold inh | TWEAK-Fn14 inh | TROY signal inh | LGR2 antag | HSP90 inh confirm | FLuc counter
CC(C)C(=O)Nc1nc2c(ncn2C2CC(O)C(CO)O2)c(=O)[nH]1 (stereo unspecified) | 34* | -14 | 6 | 3 | 4 | -1
CC(=O)Oc1ccccc1/C=C/c1nc2ccccc2c(=O)o1 | 32* | 62* | 1 | 65* | 45* | -8
CO[C@@H]1CN(C)C(=O)c2ccc(NC(=O)C3CC3)cc2OC[C@H](C)N(C(=O)NC(C)C)C[C@H]1C | nt | nt | nt | -9 | nt | nt
CCOC(=O)C(=Cc1ccc(F)cc1)C(=O)OCC | 1 | nt | nt | nt | nt | nt
Oc1ccc2ccccc2c1N=Nc1ccccc1F | 11 | -9 | -52 | -30 | nt | nt
O=C(O)COc1ccccc1/C=N/NC(=O)c1cc(-c2ccc(F)cc2)nc2ccccc12 | 17* | -8 | -17 | 7 | 25* | 8
COC(=O)[C@H]1[C@H](CO)[C@H]2Cn3c(ccc(-c4ccncc4)c3=O)[C@H]2N1Cc1cccc(F)c1 | nt | nt | nt | 6 | nt | nt
CC(C)C(=O)N(Cc1cc(=O)[nH]c2ccccc12)c1ccccc1 | 81* | 25 | 6 | nt | -7 | -7
Cc1cc(Br)ccc1NC(=O)C1CCN(C(=O)c2ccco2)CC1 | 75* | 2 | 1 | 4 | -9 | -11
CO[C@@H]1CN(C)C(=O)c2cc(NC(=O)Nc3ccccc3)ccc2OC[C@H](C)N(C(C)=O)C[C@@H]1C | nt | nt | nt | 11 | nt | nt
C[C@@H]1CN([C@H](C)CO)C(=O)Cc2cc(NC(=O)Nc3cccc4ccccc34)ccc2O[C@H]1CN(C)C(=O)NC1CCCCC1 | nt | nt | nt | 18 | nt | nt
Cc1cccc(-n2ncc3c(N4CCOCC4)ncnc32)c1 | 54* | 85* | 68* | 90* | 77* | 68*
Cc1cnc(NC(=O)C2COc3ccccc3O2)s1 (stereo unspecified) | 46* | 95* | 60* | nt | 70* | 70*
C[C@@H]1CN([C@@H](C)CO)C(=O)c2cccc(NS(=O)(=O)c3ccc(F)cc3)c2O[C@@H]1CN(C)C(=O)Nc1ccccc1 | nt | nt | nt | 10 | nt | nt
C[C@@H]1CN([C@@H](C)CO)C(=O)c2cc(NC(=O)C3CC3)ccc2O[C@@H]1CN(C)S(C)(=O)=O | nt | nt | nt | -8 | nt | nt
CNc1nc(-c2ccc3c(c2)CCN3C(=O)c2ccc(F)cc2)cs1 | 19* | 9 | 3 | -104 | 14 | -23
COc1ccc2c3c(n(C)c2c1)[C@@H](CO)N(C(C)=O)CC31CN(C(=O)c2cnccn2)C1 | nt | nt | nt | -4 | nt | nt
Cc1ccc2oc(=O)c(/C=C(\O)c3cccs3)nc2c1 | 18* | -10 | -27 | nt | 42* | -16
O=C(Nc1ccccn1)c1cc2ccccc2o1 | 69* | 96* | 70* | nt | 80* | 78*
COCC(=O)N(C)C[C@H]1Oc2cc(-c3ccc(OC)cc3)ccc2S(=O)(=O)N([C@@H](C)CO)C[C@H]1C | nt | nt | nt | 18 | nt | nt
Cc1ccccc1-c1ccc(=O)n(CC(=O)Nc2ccc(N3CCOCC3)cc2)n1 | 43* | -1 | -14 | 3 | 0 | -5
Cc1ccc(NC(=O)CCNC(=O)Cn2ccc3ccccc3c2=O)cc1F | 44* | -7 | -21 | -16 | 26* | 23*
CCOc1ccc(OCc2cccc(C(=O)N3CCCC3)c2)cc1 | 21* | -6 | -61 | -32 | 30* | 26*
C[C@@H]1CCCCO[C@@H](CN(C)S(C)(=O)=O)[C@H](C)CN([C@H](C)CO)C(=O)c2cc(NS(C)(=O)=O)ccc2O1 | nt | nt | nt | 11 | nt | nt
C[C@@H]1CN([C@H](C)CO)S(=O)(=O)c2ccc(-c3ccc(F)cc3)cc2O[C@H]1CN(C)C(=O)C1CC1 | nt | nt | nt | 7 | nt | nt
CNC(=O)C[C@@H]1CC[C@H]2[C@H](COc3ccc(NC(=O)Nc4ccccc4F)cc3C(=O)N2C)O1 | nt | nt | nt | 6 | nt | nt
Cc1cc(C(=O)Nc2ccccc2C(=O)N2CCCCC2)ccc1[N+](=O)[O-] | 4 | -12 | 11 | nt | nt | nt
